Results taken from PubChem BioAssay (Tox21).
Unmarked numbers belong to inactive results. Inconclusive results are not listed. Entries that show only a call come without a potency. Activity calls are given as the source filed them. Unless noted, the call rests on the fitted dose curve.

Key:
[1] = Nuclear factor erythroid 2-related factor 2/antioxidant responsive element (Nrf2/ARE) small molecule agonists: qHTS cell viability counter screen in human keratinocytes (AID 1919968; active means well fitted curve in the direction sought with a large enough effect in the repeat runs; an effect the other way counts as inactive or inconclusive; further: nearly all actives have a fitted effect of over 55% in size; further: potency means the concentration at half of the fitted maximal effect)
How it was run: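 Parallel cytotoxicity read: KeratinoSens HaCaT cells, compound treatment 23 h, viability by CellTiter-Fluor fluorescence 1 h post-reagent.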

[2] = target: Gonadotropin-releasing hormone receptor (Homo sapiens) (UniProt P30968); assay: Human gonadotropin-releasing hormone receptor (GnRHR) small molecule agonists, calcium flux assay in GnRHR-HEK293 cells (AID 1920063); further: nearly all actives have a fitted effect of over 35% in size
Gonadotropin-releasing hormone receptor (Homo sapiens), sequence (P30968 whole entry, looked up): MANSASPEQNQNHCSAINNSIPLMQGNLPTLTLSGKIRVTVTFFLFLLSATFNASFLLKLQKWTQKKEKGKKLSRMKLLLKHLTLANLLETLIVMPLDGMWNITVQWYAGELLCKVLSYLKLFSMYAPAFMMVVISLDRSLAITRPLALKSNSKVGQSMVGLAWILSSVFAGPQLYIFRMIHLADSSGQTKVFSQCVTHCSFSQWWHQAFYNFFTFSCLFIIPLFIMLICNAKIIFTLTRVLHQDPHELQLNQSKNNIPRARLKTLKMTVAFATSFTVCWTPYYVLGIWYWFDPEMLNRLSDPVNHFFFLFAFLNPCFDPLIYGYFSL
How it was run: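 Calcium flux, agonist mode, human GnRHR stably integrated in HEK293; dye 1 h at 37 C before compound; Ex/Em=480/540 kinetic read, 3 min; 15 concentrations, triplicate.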

[3] = target: KiSS-1 receptor (Homo sapiens) (UniProt Q969F8); assay: Human kisspeptin (KISS1R) small molecule agonists, calcium flux assay in KISS1R-HEK293 cells (AID 1920064; active means well fitted curve in the direction sought with a large enough effect in the repeat runs; an effect the other way counts as inactive or inconclusive)
KiSS-1 receptor (Homo sapiens), sequence (Q969F8 whole entry, looked up): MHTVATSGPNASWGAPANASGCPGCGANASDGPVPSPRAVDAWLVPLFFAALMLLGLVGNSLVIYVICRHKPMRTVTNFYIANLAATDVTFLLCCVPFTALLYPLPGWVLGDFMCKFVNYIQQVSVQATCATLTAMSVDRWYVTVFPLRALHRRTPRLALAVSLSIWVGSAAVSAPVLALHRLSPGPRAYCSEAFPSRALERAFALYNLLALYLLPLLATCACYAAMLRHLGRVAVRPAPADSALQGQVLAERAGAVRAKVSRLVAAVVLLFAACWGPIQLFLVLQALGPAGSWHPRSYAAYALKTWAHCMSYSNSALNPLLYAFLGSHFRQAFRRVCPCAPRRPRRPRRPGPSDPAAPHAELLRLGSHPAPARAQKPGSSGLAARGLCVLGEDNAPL
How it was run: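 Triplicate 15-concentration series were applied to dye-loaded human KISS1R HEK293 cells, and agonist-evoked calcium fluorescence was captured for 3 min.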

[4] = G protein-coupled receptor (GPCR) small molecule agonists, calcium flux assay: HEK293 wild type cell line counter screen (AID 1920065)
How it was run: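 Non-specific calcium responders were flagged by adding DMSO-dissolved compounds to dye-loaded cells and reading 480/540 nm fluorescence each second for 3 min; ATP served as positive control.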

[5] = p53 small molecule agonists, cell-based qHTS assay with human liver microsomes (AID 1963577);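 further: p53 response element beta-lactamase reporter cells with liver microsomes plus NADPH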
How it was run: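 Reporter activation was measured by LiveBLAzer fluorescence intensity in p53RE-bla cells, which had been exposed to compounds for 16 h at 37 C alongside 0.5 mg/mL human liver microsomes and 0.5 mg/mL NADPH (final concentrations).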

[6] = p53 small molecule agonists, cell-based qHTS assay with rat liver microsomes (AID 1963578)
How it was run: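 Compound in DMSO added to p53RE-bla cells 5 h post-plating; rat microsomes/NADPH 0.5 mg/mL final; 16 h, 37 C; LiveBLAzer 2 h RT.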

[7] = p53 small molecule agonists, cell-based qHTS assay with rat liver microsomes: qHTS cell viability counter screen (AID 1963580); further: nearly all actives have a fitted effect of over 45% in size; further: potency means the concentration at half of the fitted maximal effect
How it was run: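 Rat liver microsome (0.5 mg/mL final) and NADPH (0.5 mg/mL final) co-incubation with compounds for 16 h at 37 C on HCT-116 p53RE-bla cells; cytotoxicity taken from intracellular ATP luminescence.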

[8] = p53 small molecule agonists, cell-based qHTS assay: qHTS cell viability counter screen (AID 1963581); further: nearly all actives have a fitted effect of over 45% in size
How it was run: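 Multiplexed with the reporter read, a CellTiter-Glo step (30 min, room temperature) gauges ATP-based viability of HCT-116 p53RE-bla cells after 16 h compound incubation at 37 C.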

[9] = target: 5-hydroxytryptamine receptor 2A (Homo sapiens) (UniProt P28223); assay: 5-hydroxytryptamine receptor 2A (HTR2A) small molecule agonists, cell-based qHTS assay (AID 1963587); further: nearly all actives have a fitted effect of over 30% in size
5-hydroxytryptamine receptor 2A (Homo sapiens), sequence (P28223 whole entry, looked up): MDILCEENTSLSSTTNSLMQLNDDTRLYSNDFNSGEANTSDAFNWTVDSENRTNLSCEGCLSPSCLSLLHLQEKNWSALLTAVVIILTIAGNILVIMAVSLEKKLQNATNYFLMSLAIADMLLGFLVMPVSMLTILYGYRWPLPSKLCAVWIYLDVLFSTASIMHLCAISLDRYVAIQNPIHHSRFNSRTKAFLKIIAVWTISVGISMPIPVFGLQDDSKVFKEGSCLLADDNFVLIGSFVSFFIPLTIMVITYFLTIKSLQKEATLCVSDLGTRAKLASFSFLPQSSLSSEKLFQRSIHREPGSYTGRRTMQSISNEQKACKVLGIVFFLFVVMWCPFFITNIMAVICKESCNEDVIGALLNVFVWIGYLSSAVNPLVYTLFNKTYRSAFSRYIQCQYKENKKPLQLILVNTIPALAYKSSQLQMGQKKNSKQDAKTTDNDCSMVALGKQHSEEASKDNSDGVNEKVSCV
How it was run: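 Kinetic calcium-flux fluorescence (2 min, 1 sec intervals) after compound addition in agonist mode. HTR2A-CHO cells were cultured 18 h, then dye-loaded 1 h at 37 C.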

[10] = target: Muscarinic acetylcholine receptor M1 (Homo sapiens) (UniProt P11229); assay: Cholinergic receptor muscarinic 1 (CHRM1) small molecule antagonists, cell-based qHTS assay (AID 1963588); further: nearly all actives have a fitted effect of over 40% in size
Muscarinic acetylcholine receptor M1 (Homo sapiens), sequence (P11229 whole entry, looked up): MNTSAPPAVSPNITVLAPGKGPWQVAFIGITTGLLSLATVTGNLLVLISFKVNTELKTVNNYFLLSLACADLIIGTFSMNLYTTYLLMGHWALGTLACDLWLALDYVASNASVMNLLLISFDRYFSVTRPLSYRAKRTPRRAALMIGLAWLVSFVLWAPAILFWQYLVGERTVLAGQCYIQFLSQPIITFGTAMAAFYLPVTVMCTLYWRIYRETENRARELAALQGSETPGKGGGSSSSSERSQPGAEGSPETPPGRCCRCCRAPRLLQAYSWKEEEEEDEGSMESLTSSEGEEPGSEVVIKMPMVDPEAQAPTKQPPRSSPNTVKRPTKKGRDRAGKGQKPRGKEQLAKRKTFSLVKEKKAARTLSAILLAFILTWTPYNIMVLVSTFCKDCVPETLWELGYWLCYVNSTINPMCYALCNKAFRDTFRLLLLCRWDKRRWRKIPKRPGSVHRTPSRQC
How it was run: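 Compounds were tested at 15 concentrations in three independent runs. Dye-loaded CHRM1-CHO cells were exposed 5 min at room temperature before stimulation by acetylcholine added at 50nM. Intracellular calcium was read kinetically on FDSS for 3 min.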

[11] = target: Muscarinic acetylcholine receptor M1 (Homo sapiens) (UniProt P11229); assay: Cholinergic receptor muscarinic 1 (CHRM1) small molecule agonists, cell-based qHTS assay (AID 1963589); further: nearly all actives have a fitted effect of over 35% in size
How it was run: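 qHTS, 15-point titration, 3 independent runs: compounds pin-transferred onto dye-loaded CHRM1-CHO cells (human M1), calcium fluorescence followed every second to detect agonism.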

[12] = target: Beta-2 adrenergic receptor (Homo sapiens) (UniProt P07550); assay: Adrenergic beta2 receptor (ADRB2) small molecule antagonists, cell-based qHTS assay (AID 1963592); further: nearly all actives have a fitted effect of over 50% in size; further: potency means the concentration at half of the fitted maximal effect; on activity change, negative = inhibition: series mostly up to about 92 µM
Beta-2 adrenergic receptor (Homo sapiens), sequence (P07550 whole entry, looked up): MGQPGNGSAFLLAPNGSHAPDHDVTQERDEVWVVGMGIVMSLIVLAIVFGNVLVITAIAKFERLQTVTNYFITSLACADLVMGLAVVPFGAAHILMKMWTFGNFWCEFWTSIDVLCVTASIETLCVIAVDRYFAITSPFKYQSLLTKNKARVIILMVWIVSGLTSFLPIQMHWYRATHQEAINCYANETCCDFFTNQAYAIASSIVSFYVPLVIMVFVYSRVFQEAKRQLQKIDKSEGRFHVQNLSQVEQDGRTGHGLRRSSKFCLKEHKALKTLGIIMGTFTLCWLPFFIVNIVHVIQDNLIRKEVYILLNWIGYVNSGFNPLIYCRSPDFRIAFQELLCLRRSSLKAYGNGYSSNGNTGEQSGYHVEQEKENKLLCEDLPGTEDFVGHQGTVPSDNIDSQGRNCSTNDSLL
How it was run: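 Assay format: CHO-ADRB2 cells, 18-20hr seeding at 37C/5% CO2, then compound plus 1nM isoproterenol agonist mix for 0.5hr RT. Homogeneous time-resolved fluorescence cAMP detection after 1hr, expressed as 665/615 nm ratio.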

[13] = target: D(2) dopamine receptor (Homo sapiens) (UniProt P14416); assay: Dopamine D2 receptor (DRD2) small molecule agonists, cell-based qHTS assay (AID 1963594); further: nearly all actives have a fitted effect of over 35% in size
D(2) dopamine receptor (Homo sapiens), sequence (P14416 whole entry, looked up): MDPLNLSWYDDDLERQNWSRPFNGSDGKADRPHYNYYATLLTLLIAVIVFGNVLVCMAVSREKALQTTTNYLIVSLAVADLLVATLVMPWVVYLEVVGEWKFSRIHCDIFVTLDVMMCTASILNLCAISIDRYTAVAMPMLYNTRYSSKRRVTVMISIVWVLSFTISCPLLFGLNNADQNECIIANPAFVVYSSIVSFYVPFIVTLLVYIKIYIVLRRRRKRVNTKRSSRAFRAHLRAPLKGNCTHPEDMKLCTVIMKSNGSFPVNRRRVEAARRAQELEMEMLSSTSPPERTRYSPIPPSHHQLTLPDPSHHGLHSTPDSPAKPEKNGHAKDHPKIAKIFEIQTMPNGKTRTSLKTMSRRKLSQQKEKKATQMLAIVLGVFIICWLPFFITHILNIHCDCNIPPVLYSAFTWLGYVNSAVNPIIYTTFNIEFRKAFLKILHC
How it was run: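 cAMP accumulation in DRD2-HEK293 cells measured by HTRF after 1 h detection; compounds added 10 min before NKH477 (200nM […]) forskolin-analogue stimulation, 30 min at room temperature, with Ro20-1724 present at 0.1 mM final.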

[14] = target: D(2) dopamine receptor (Homo sapiens) (UniProt P14416); assay: Dopamine D2 receptor (DRD2) small molecule antagonists, cell-based qHTS assay (AID 1963595; active means well fitted inhibition curve with a large enough effect in the signal ratio in the repeat runs, with a control signal flat; the % refers to the signal ratio)
How it was run: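 Cells were plated and grown for 24 h at 37 °C. Ro20-1724 (0.1 mM final) went in first, then compound for 10 min. NKH477 (200 nM) with quinpirole (12 nM) followed for 30 min at RT, then HTRF detection reagents for 1 h.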

[15] = p53 small molecule agonists, cell-based qHTS assay with human liver microsomes: qHTS cell viability counter screen (AID 1963579); further: nearly all actives have a fitted effect of over 45% in size
How it was run: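 HLM-supplemented (0.5 mg/mL final) and NADPH-supplemented (0.5 mg/mL final) p53RE-bla cultures, 4,000 cells per well, were dosed with compounds in DMSO for 16 h at 37 C; luminescent ATP detection (CellTiter-Glo, 30 min, room temperature) quantified surviving cells.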

[16] = p53 small molecule agonists, cell-based qHTS assay (AID 1963582; active means well fitted activation curve with a large enough effect in the signal ratio in the repeat runs, not every such curve was filed as active; the % refers to the signal ratio)
How it was run: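 Beta-lactamase reporter cells (p53RE-bla) treated with compounds for 16 h at 37 C; FRET substrate, 2 h, room temperature; fluorescence intensity.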

[17] = cAMP Responsive Elements (CRE) small molecule agonists, cell-based qHTS assay (AID 1963590)
How it was run: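 Quantitative HTS for CRE agonists: HEK 293T CRE-bla cells, overnight plating, 3 h compound incubation at 37 C/5% CO2, then 2 h room-temperature LiveBLAzer B/G FRET substrate loading.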

[18] = cAMP Responsive Elements (CRE) small molecule antagonists, cell-based qHTS assay (AID 1963591; active means well fitted inhibition curve with a large enough effect in the signal ratio in the repeat runs, not every such curve was filed as active; the % refers to the signal ratio)
How it was run: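 Fluorescence intensity from cleaved LiveBLAzer B/G substrate (2 h, room temperature) quantified CRE-bla activity in HEK 293T cells exposed 3 h to compound with 0.25 uM final NKH477.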

[19] = target: 5-hydroxytryptamine receptor 2A (Homo sapiens) (UniProt P28223); assay: 5-hydroxytryptamine receptor 2A (HTR2A) small molecule antagonists, cell-based qHTS assay (AID 1963586); further: nearly all actives have a fitted effect of over 45% in size; further: potency means the concentration at half of the fitted maximal effect
How it was run: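 CHO cells stably expressing human HTR2A were plated for 18 h at 37 C, then loaded with calcium dye for 1 h. Compounds were preincubated 5 min at room temperature before DOI (4 nM solution) was added. Kinetic fluorescence was read for 3 min.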

[20] = target: Beta-2 adrenergic receptor (Homo sapiens) (UniProt P07550); assay: Adrenergic beta2 receptor (ADRB2) small molecule agonists, cell-based qHTS assay (AID 1963593);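 further: CHO cells stably overexpressing human ADRB2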
How it was run: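 CHO cells stably over-expressing ADRB2 were plated overnight at 37C, then dosed with compounds plus a stimulation mix containing 100uM IBMX and 25uM Ro-20-1724 for 0.5hr at room temperature. cAMP was measured by HTRF competition, 1hr.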

O=C(CCl)C(Cl)Cl
Potency [1]: 19.5 µM (active)
Potency [2]: inactive
Potency [3]: inactive
Potency [4]: inactive
Potency [5]: inactive
Potency [6]: inactive
Potency [7]: 13 µM (active)
Potency [8]: inactive
Potency [9]: inactive
Potency [10]: inactive
Potency [11]: inactive
Potency [12]: inactive
Potency [13]: inactive
Potency [14]: inactive

CC1(C)CON(Cc2ccccc2Cl)C1=O
Potency [1]: inactive
Potency [2]: inactive
Potency [3]: inactive
Potency [4]: inactive
Potency [5]: inactive
Potency [6]: inactive
Potency [15]: inactive
Potency [7]: inactive
Potency [8]: inactive
Potency [16]: inactive
Potency [9]: inactive
Potency [10]: inactive
Potency [11]: inactive
Potency [17]: inactive
Potency [18]: inactive
Potency [12]: inactive
Potency [13]: inactive
Potency [14]: inactive

CC(C)N(C(=O)SC/C(Cl)=C/Cl)C(C)C
Potency [1]: inactive
Potency [2]: inactive
Potency [3]: inactive
Potency [4]: inactive
Potency [5]: inactive
Potency [6]: inactive
Potency [15]: inactive
Potency [7]: inactive
Potency [8]: inactive
Potency [16]: inactive
Potency [19]: inactive
Potency [9]: inactive
Potency [11]: inactive
Potency [17]: inactive
Potency [18]: inactive
Potency [12]: inactive
Potency [20]: inactive
Potency [13]: inactive
Potency [14]: inactive

Clc1ccc(-c2ccc(Cl)c(Cl)c2Cl)c(Cl)c1Cl
Potency [1]: 51.9 µM (active)
Potency [2]: inactive
Potency [3]: inactive
Potency [4]: inactive
Potency [5]: inactive
Potency [6]: inactive
Potency [15]: inactive
Potency [7]: inactive
Potency [8]: inactive
Potency [9]: inactive
Potency [10]: inactive
Potency [11]: inactive
Potency [18]: inactive
Potency [12]: inactive
Potency [13]: inactive
Potency [14]: inactive

O=C(NC(=O)c1c(F)cccc1F)Nc1cc(Cl)c(OC(F)(F)C(F)F)c(Cl)c1
Potency [1]: inactive
Potency [2]: inactive
Potency [3]: inactive
Potency [4]: inactive
Potency [5]: inactive
Potency [6]: inactive
Potency [15]: inactive
Potency [8]: inactive
Potency [16]: inactive
Potency [19]: inactive
Potency [9]: inactive
Potency [10]: inactive
Potency [11]: inactive
Potency [17]: inactive
Potency [12]: inactive
Potency [14]: inactive

O=C(CBr)OCc1ccccc1
Potency [1]: inactive
Potency [2]: inactive
Potency [3]: inactive
Potency [4]: inactive
Potency [5]: inactive
Potency [6]: inactive
Potency [15]: inactive
Potency [8]: inactive
Potency [16]: inactive
Potency [19]: inactive
Potency [9]: inactive
Potency [10]: inactive
Potency [11]: inactive
Potency [17]: inactive
Potency [18]: inactive
Potency [12]: inactive
Potency [13]: inactive
Potency [14]: inactive

CSCCCN=C=S
Potency [1]: inactive
Potency [2]: inactive
Potency [3]: inactive
Potency [4]: inactive
Potency [5]: inactive
Potency [6]: inactive
Potency [15]: inactive
Potency [8]: inactive
Potency [16]: inactive
Potency [19]: inactive
Potency [9]: inactive
Potency [10]: inactive
Potency [18]: inactive
Potency [12]: inactive
Potency [20]: inactive
Potency [13]: inactive
Potency [14]: inactive

NC(=O)CI
Potency [1]: inactive
Potency [2]: inactive
Potency [3]: inactive
Potency [4]: inactive
Potency [5]: inactive
Potency [6]: inactive
Potency [15]: inactive
Potency [7]: inactive
Potency [8]: inactive
Potency [16]: inactive
Potency [9]: inactive
Potency [10]: inactive
Potency [11]: inactive
Potency [17]: inactive
Potency [18]: inactive
Potency [12]: inactive
Potency [20]: inactive
Potency [13]: inactive
Potency [14]: inactive

O=[N+]([O-])c1ccccc1CCl
Potency [1]: inactive
Potency [2]: inactive
Potency [3]: inactive
Potency [4]: inactive
Potency [5]: inactive
Potency [6]: inactive
Potency [15]: inactive
Potency [8]: inactive
Potency [16]: inactive
Potency [19]: inactive
Potency [9]: inactive
Potency [10]: inactive
Potency [11]: inactive
Potency [17]: inactive
Potency [13]: inactive
Potency [14]: inactive

O=C1c2ccccc2C(=O)c2ccccc21
activity change, negative = cytotoxicity [1]: 8.6% [at 19 µM]
activity change [2]: -0.0358% [at 11.8 µM, stronger effect = higher value]
activation [3]: 8.4% [at 15.8 µM]
activation [4]: 0.614% [at 11.8 µM]
activation [5]: 1.15% [at 13.5 µM]
activation [6]: -4.38% [at 13.6 µM]
activity change, negative = cytotoxicity [15]: 2.91% [at 13.5 µM]
activity change, negative = cytotoxicity [7]: 1.32% [at 13.5 µM]
activity change, negative = cytotoxicity [8]: 5.09% [at 13.5 µM]
activation [16]: -1.94% [at 13.5 µM]
activation [9]: -4.26% [at 15.9 µM]
activity, negative = inhibition [10]: 2.2% [at 12.6 µM]
activity change, negative = inhibition [18]: -5.21% [at 18.9 µM]
activation [20]: -36.8% [at 19 µM]
activation [13]: -2.1% [at 19 µM]
activity change, negative = inhibition [14]: -1.46% [at 18.9 µM]

Cn1[nH]nnc1=S
Potency [1]: inactive
Potency [2]: inactive
Potency [3]: inactive
Potency [4]: inactive
Potency [5]: inactive
Potency [6]: inactive
Potency [15]: inactive
Potency [7]: inactive
Potency [8]: inactive
Potency [19]: inactive
Potency [9]: inactive
Potency [10]: inactive
Potency [17]: inactive
Potency [18]: inactive
Potency [13]: inactive
Potency [14]: inactive

C[C@]12CC[C@@H](O)C[C@@H]1CC[C@@H]1[C@@H]2CC[C@]2(C)C(=O)CC[C@@H]12
Potency [1]: inactive
Potency [2]: inactive
Potency [3]: inactive
Potency [4]: inactive
Potency [5]: inactive
Potency [6]: inactive
Potency [15]: inactive
Potency [7]: inactive
Potency [16]: inactive
Potency [17]: inactive
Potency [18]: inactive
Potency [12]: inactive
Potency [13]: inactive
Potency [14]: inactive

Oc1ccc2[nH]cc(CCCCN3CC=C(c4ccccc4)CC3)c2c1
Potency [1]: inactive
Potency [2]: inactive
Potency [3]: inactive
Potency [4]: inactive
Potency [5]: inactive
Potency [6]: inactive
Potency [15]: inactive
Potency [7]: inactive
Potency [8]: inactive
Potency [19]: 0.818 µM (active)
Potency [9]: inactive
Potency [10]: inactive
Potency [11]: inactive
Potency [12]: 26.6 µM (active)
Potency [14]: inactive
